Screening data (PubChem BioAssay)
KB-V1 MDR tox: kills drug-selected multidrug resistant KB-V1 cells | actives 3.4% (n = 400,000) | AID 1347076 | Potency, µM (top dose mostly 46.1 µM), hits mostly cytotoxic | KB-V1 MDR cells viability, CellTiter-Glo, 72 h; further: on the % scale 0 is the no-effect control and ±100 the full control effect; nearly all actives have a fitted effect of over 60% in size
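Readout: CellTiter-Glo luminescence, 10 min after addition. Cells: KB-V1 MDR subline, 72 h at 37 degrees C with compound. Analysis: corrected, normalized data fitted to concentration-effect curves.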
PINK1 modulator: PINK1 expression modulation | actives 0.2% (n = 410,000) | AID 624263 | PINK1 immunofluorescence, high-content cytometry, 24 h | Potency, µM (top dose mostly 76.6 µM), for the others: top-dose activation (PINK1 increase), most hits filed as activators; active means well fitted activation curve with a large enough effect; inconclusive means small, poorly fitted or top-dose-only effect; cell line not stated here; further: % of control where 0% means no effect; nearly all actives have a fitted effect of over 65% in size
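PINK1 protein, normally rapidly degraded, was detected by immunofluorescence after 24 hour compound treatment of a stable cell line. Titration data (5 concentrations) came from laser-scanning cytometry, with CCCP-treated wells as controls.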
SW480 rerep: inducers of DNA re-replication in SW480 colon cancer cells; Potency, µM (titrated, usually from 46.1 µM), for inactives: top-dose re-replication activation, most hits filed as activators; SW480 DNA re-replication, Hoechst DNA content imaging, 48 h; actives 1.8% (n = 340,000); further: % of control where 0% means no effect; nearly all actives have a fitted effect of over 55% in size
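Quantitative HTS format with DMSO vehicle controls; 48 hr drug incubation at 37 C, then 40 min Hoechst staining and scanning imager measurement at 405 nm excitation.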
MCF10A rerep: DNA re-replication induction in MCF 10a cells | Potency, µM (highest dose often 46.1 µM), for the others: at the top dose activity, positive = re-replication, actives largely listed as activators | actives 2.9% (n = 350,000) | MCF 10A DNA re-replication, Hoechst nuclear intensity, 48 h; further: % of control where 0% means no effect; nearly all actives have a fitted effect of over 50% in size
KB-3-1 cytotox: kills parental KB-3-1 adenocarcinoma cells | KB-3-1 viability, CellTiter-Glo ATP luminescence, 72 h | Potency, µM (series often up to 46.1 µM), actives largely listed as cytotoxic | actives 1.4% (n = 400,000); further: on the % scale 0 is the no-effect control and ±100 the full control effect; nearly all actives have a fitted effect of over 60% in size
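Here the drug-naive KB-3-1 line serves as comparator for MDR sub-line selectivity; cells received compound titrations, 72 h at 37 °C, then CellTiter-Glo readout.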
* hit, by the source's call; i = inactive; ? = inconclusive; / = no result shown; ! = not active in a repeat; [ ] = dose if it differs, or a comment. Rows were chosen to be rich in hits. Some 6.7% of all compounds tested hit in one or more screens of this group. Unless noted, the call rests on the fitted dose curve; in most records, active means well fitted curve in the direction sought with a large enough effect; inconclusive means small, poorly fitted or top-dose-only effect, or another doubt; inactive means no such curve, though single readings can be large; an effect the other way counts as inactive or inconclusive. Potency means the concentration at half of the fitted maximal effect.

SMILES | KB-V1 MDR tox | PINK1 modulator | SW480 rerep | MCF10A rerep | KB-3-1 cytotox
COc1ccc(CN(C(=O)c2ccc(-c3ccccc3)[nH]2)C(C(=O)NC(C)(C)C)c2ccncc2)cc1 (stereo not drawn) | 11.6µM* | -1.9% | ? | 13.6% | ?
CCCCOc1ccc(CN=C(N)N)cc1Cl | i | 2.9% | 19.5% | ? | ?
COc1ccc(-c2oc3ncn4nc(-c5ccccc5OC)nc4c3c2-c2ccc(OC)cc2)cc1 | i | 2.4% | / | / | i
COc1cc(C(=O)C(=O)N2CCN(c3ccc(C)cc3)CC2)cc2ccccc12 | ? | / | / | / | i
Cc1ccc(C)c(-n2c(-c3csc(C)c3)n[nH]c2=S)c1 | 18.4µM* | 0.8%[38.3 µM] | ? | 18.5% | i
CC1=CC(=O)C=C(C)C1=NOC(=O)/C=C\c1ccccc1 | i | 0.0% | 5.8µM* | ? | i
COc1cc(OC)c(N(C)C(=O)CSc2c3c(nc4ccc(Cl)cc24)CCCC3)cc1Cl | / | 0.4% | / | / | /
COC(=O)c1cccc(NS(=O)(=O)c2cccs2)c1C | i | -2.8% | 0.1% | -3.3% | i
COc1cc(C2CC(=O)Oc3cc4c(cc32)OCO4)cc(OC)c1OC (stereo not drawn) | i | 0.4% | -2.1% | -26.7% | i
O=C(COc1ccccc1)N(Cc1nnc(-c2ccccc2Cl)o1)C1CC1 | i | -1.1% | -1.2% | 2.6% | i
Cc1ccc(NC(=O)C(=O)NCC(c2ccc3c(c2)OCO3)N2CCOCC2)c(C)c1 (stereo not drawn) | i | -1.0% | / | / | i
COc1cc(S(=O)(=O)Nc2ccccc2N2CCCCC2)ccc1NC(C)=O | i | 2.7% | ? | 18.4µM* | i
CC(C)(C)N(NC(=O)Nc1ccc(F)cc1)C(=O)c1ccccc1 | i | -0.1% | -4.6% | 7.9% | i
O=C(Nc1cccc(Br)c1)c1cc(S(=O)(=O)N2CCCCC2)c[nH]1 | / | 2.2% | / | / | /
O=c1[nH]cnc2cc(-c3ccccc3)sc12 | 6.51µM* | -2.5% | -4.6% | 5.4% | 16.4µM*
CCOC(=O)C1=C(C)NC2=C(C(=O)CCC2)C1c1cccs1 (stereo not drawn) | i | 0.0% | -6.2% | 3.1% | i
COc1ccc(C(=O)Oc2cc(C)c(CN3CCOCC3)cc2C)cc1OC | i | -0.7% | 2.9% | -1.3% | i
CCOC(=O)C(C)Sc1nnc2c3ccccc3n(C)c2n1 (stereo not drawn) | i | 3.0% | -7.6% | 1.84µM* | i
COc1ccc(C2c3ccc4ccccc4c3Oc3ncn(CCN(C)C)c(=N)c32)cc1 (stereo not drawn) | ? | -1.8% | ? | 20.6µM* | ?
Cc1nn(C(C)(C)C)c(OC(=O)C2CCCC2)c1S(=O)(=O)c1ccccc1 | ? | 0.5% | -3.2% | ? | 20.6µM*
O=C1OCC2=C1C(c1ccc3c(c1)OCO3)c1cc3c(cc1O2)OCO3 (stereo not drawn) | 1.46µM* | 14.4% | 4.61µM* | 8.2µM* | 3.26µM*
N#CCCn1c(=O)c(-c2cc(F)cc(F)c2)nc2cnc(Oc3cccc(Cl)c3)nc21 | / | 1.7% | / | / | /
COc1ccc(C2=Nn3c(nnc3-c3ccccc3Cl)SC2)cc1OC1CCCC1 | i | 8.1% | 20.6µM* | 16.4µM* | ?
C(=Nc1cnc2ccccc2c1)c1ccc2ccccc2n1 | i | / | / | / | i
Cc1nc(N2CCOCC2)c2c(C(=O)N3CCN(c4cccc(C)c4C)CC3)c(C)oc2n1 | / | 22.8% | / | / | /
SMILES | KB-V1 MDR tox | PINK1 modulator | SW480 rerep | MCF10A rerep | KB-3-1 cytotox
O=C(CCCCCN1C(=O)CCC1=O)Nc1ccc(Cl)c(C(F)(F)F)c1 | 16.4µM* | -4.2%[38.3 µM] | -1.0% | 2.6% | i
CC1Cc2ccccc2N1C(=O)CSc1nc2c(c(=O)n(C)c(=O)n2C)n1Cc1ccc(F)cc1 (stereo not drawn) | 1.84µM* | 13.2% | -4.2% | 0.1% | i
CC(=O)c1cccc(NC(=O)[C@H](Cc2ccccc2)N2Cc3ccccc3C2=O)c1 | i | 2.0% | / | / | i
CCOc1cccc(-c2cc(-c3n[nH]c(=S)n3CC)c3ccccc3n2)c1 | 9.2µM* | -2.6%[38.3 µM] | 15.2% | 26.3% | i
COC(=O)c1c(C)oc2ccc(N(C(=O)c3ccncc3)S(=O)(=O)c3cc(C)ccc3C)cc12 | 6.51µM* | 0.8% | / | / | 13µM*
O=C(NCc1ccccc1)C(c1ccccc1)N(Cc1cccs1)C(=O)c1cnccn1 (stereo not drawn) | 23.1µM* | -1.3%[38.3 µM] | 11.2% | ? | i
C=CCN1C(=O)NC(c2ccccc2)(C(F)(F)F)S/C1=C(\C#N)c1nnc(N2CCOCC2)n1-c1ccccc1 (stereo not drawn) | ? | 0.0% | -15.5% | 20.6µM* | i
CCSc1nc(-c2ccc(OC)cc2)cc(-c2ccccc2)c1C#N | i | ? | -2.9% | ? | i
CCOc1ccc(OCCNC2CCCC2)cc1 | ? | -3.9% | -7.9% | -0.5% | i
Nc1ncnc2c1ncn2C1O[C@H](CO)[C@@H](O)[C@@H]1O (stereo partly drawn) | i | 0.2% | -29.5% | -22.8% | i
Cc1cccc(N(CC(=O)Nc2ccccc2C(F)(F)F)S(=O)(=O)c2ccccc2)c1C | i | 1.1% | / | / | i
Cn1cnc([N+](=O)[O-])c1S(=O)(=O)Oc1ccc(Cl)cc1 | ? | 5.6% | 5.8µM* | 6.51µM* | ?
CC(C)c1ccc(NC(=O)C2CCCN(S(=O)(=O)c3cccc4cccnc34)C2)cc1 (stereo not drawn) | i | 3.0% | / | / | i
CCOC(=O)c1cc([N+](=O)[O-])sc1NC(=O)c1ccc(S(=O)(=O)N2CC3(C)CC2CC(C)(C)C3)cc1 (stereo not drawn) | ? | 2.51µM* | ? | ? | 4.61µM*
COc1ccc(C(=O)/C=C/c2cn(CN3CCN(C)CC3)c3ccccc23)cc1 | i | ? | 20.6µM* | 8.2µM* | ?
CCCCN(CC)C(=O)CCn1c(=O)c2cccn2c2cccnc21 | / | 0.1% | / | / | /
CCCCn1c(SCC(=O)Nc2nnc(C(C)C)s2)nc2c1c(=O)n(C)c(=O)n2C | 2.31µM* | -6.4%[38.3 µM] | -7.8% | ? | ?
Cc1cccc(NS(=O)(=O)c2ccc(NC(=O)CN(c3cc([N+](=O)[O-])ccc3C)S(C)(=O)=O)cc2)c1 | i | 18.0% | 18.4µM* | ? | i
Cc1ccc(S(=O)(=O)c2c(N)n(CCCN(C)C)c3nc4ccccc4nc23)cc1 | i | 3.6% | 23.1µM* | 20.6µM* | i
CS/C(N)=N/N=C/c1cc(Br)cc(Br)c1O | ? | 4.2% | ? | ? | i
COC(=O)c1ccccc1NC1=C/C(=N\S(=O)(=O)c2cccs2)c2ccccc2C1=O | 18.4µM*! | -1.0% | 4.61µM* | 18.4µM* | ?
C/C(=N\NC(=S)Nc1cc(S(=O)(=O)N2CCOCC2)ccc1Cl)c1ccccc1F | 3.66µM* | -2.1% | ? | ? | ?
Cc1ccc(-c2nnc(Nc3cccc(C(F)(F)F)c3)c3ccccc23)cc1S(=O)(=O)N1CCOCC1 | / | 0.9% | / | / | /
Cc1cc(N2CCN(c3cccc(C(F)(F)F)c3)CC2)n2nc(-c3ccccc3C)nc2n1 | i | 0.4% | / | / | i
CCOC(=O)CN1N=C(/C=C/c2ccc(OCC)cc2)CCC1=O | ? | 2.6% | 2.4% | -0.8% | i
